This assay concerns the target Death-associated protein kinase 1 (Homo sapiens) (UniProt P53355). Particulars: at 1 µM.
Chain of Death-associated protein kinase 1 (Homo sapiens) (P53355 whole entry, looked up): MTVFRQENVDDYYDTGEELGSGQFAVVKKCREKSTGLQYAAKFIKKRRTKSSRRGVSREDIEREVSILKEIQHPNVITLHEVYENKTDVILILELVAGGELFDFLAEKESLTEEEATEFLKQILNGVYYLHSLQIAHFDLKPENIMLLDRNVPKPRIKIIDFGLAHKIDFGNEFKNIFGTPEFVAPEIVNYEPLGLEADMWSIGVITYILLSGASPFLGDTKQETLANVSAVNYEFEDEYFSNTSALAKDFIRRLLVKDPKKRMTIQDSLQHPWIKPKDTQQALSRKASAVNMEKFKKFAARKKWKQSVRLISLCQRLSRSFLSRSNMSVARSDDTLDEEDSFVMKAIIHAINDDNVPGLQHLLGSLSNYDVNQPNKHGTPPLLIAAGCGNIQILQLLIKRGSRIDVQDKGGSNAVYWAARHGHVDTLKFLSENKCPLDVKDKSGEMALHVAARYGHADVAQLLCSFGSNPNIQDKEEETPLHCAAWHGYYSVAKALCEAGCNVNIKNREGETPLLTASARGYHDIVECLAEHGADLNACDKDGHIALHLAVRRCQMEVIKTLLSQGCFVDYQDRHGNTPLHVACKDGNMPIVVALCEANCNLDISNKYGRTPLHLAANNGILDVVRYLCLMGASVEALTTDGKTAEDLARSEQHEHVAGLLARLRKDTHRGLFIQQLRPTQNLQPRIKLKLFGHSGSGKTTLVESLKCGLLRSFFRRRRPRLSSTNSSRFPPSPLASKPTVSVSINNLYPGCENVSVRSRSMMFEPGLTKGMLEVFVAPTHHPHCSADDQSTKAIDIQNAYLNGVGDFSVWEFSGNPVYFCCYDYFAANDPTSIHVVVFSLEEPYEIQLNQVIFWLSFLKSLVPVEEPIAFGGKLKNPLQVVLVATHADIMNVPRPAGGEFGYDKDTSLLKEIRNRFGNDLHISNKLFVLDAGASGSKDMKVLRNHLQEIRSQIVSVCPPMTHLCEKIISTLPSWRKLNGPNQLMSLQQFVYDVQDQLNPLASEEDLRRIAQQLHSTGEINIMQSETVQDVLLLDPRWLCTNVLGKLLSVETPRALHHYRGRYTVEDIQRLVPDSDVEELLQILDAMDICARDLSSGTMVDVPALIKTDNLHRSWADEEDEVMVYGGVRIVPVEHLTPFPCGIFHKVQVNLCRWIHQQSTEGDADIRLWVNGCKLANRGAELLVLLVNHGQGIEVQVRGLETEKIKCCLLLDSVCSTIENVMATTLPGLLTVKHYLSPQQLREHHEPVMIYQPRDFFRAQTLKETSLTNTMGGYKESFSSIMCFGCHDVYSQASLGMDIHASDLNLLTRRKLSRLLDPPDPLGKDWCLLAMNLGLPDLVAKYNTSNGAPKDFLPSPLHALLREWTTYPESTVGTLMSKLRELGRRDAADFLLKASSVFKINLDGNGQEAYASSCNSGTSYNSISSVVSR
In the case of `O=Nc1c(-c2c(O)[nH]c3ccccc23)[nH]c2ccccc12`, the residual activity turned out to be 91%.
For `CCOC(=O)c1c(C)[nH]c(/C=C2\C(=O)Nc3ccccc32)c1C` the value was 83%; for `CCC(=O)Nc1ccc2ncnc(Nc3cccc(Br)c3)c2c1`, 80%.
Next, `N#CC(C#N)=C(N)/C(C#N)=C/c1ccc(O)cc1`: 85%; `Nc1ncnc2[nH]nc(Nc3ccc(F)cc3)c12`: 102%.
With `Cc1cc(Nc2nc(-c3ccccc3)nc3ccccc23)n[nH]1`, the residual activity is 59%.
For `O=C(CCCc1ccc(-c2ccccc2F)cc1)Nc1ccc(O)cc1` the value was 95%; for `O=c1cc(N2CCNCC2)oc2c(-c3ccccc3)cccc12`, 96%.
For `Oc1ccc(Nc2nc(-c3ccc(Cl)cc3)cs2)cc1` the value was 90%.
For `CC(C)(C)c1nc2c3ccc(F)cc3c3c(=O)[nH]ccc3c2[nH]1` the value was 8%; for `COc1cc2ncnc(N3CCN(C(=O)Nc4ccc(Oc5ccccc5)cc4)CC3)c2cc1OC`, 90%; for `O=[N+]([O-])c1ccc(-c2nc(-c3ccc(F)cc3)c(-c3ccncc3)[nH]2)cc1`, 74%.
Consider `O=C1C(Cl)=C(N2C(=O)CCC2=O)C(=O)c2ccccc21`, for which the residual activity was determined as 91%.
In the case of `COc1cc2ncnc(Nc3ccc(NC(=O)c4ccccc4)cc3)c2cc1OC`, the residual activity turned out to be 95%.
For `NC(=O)c1ccc2[nH]c(-c3ccc(Oc4ccc(Cl)cc4)cc3)nc2c1` the value was 93%.
For `COc1ccc(CNc2nc(N(CCO)CCO)nc3c2ncn3C(C)C)cc1` the value was 93%; for `c1ccc2c(-c3ccncc3)c[nH]c2c1`, 85%.
Next, `CN(C)CCCn1cc(C2=C(c3c[nH]c4ccccc34)C(=O)NC2=O)c2ccccc21`: 106%; `Oc1n[nH]c2nnc(-c3c(-c4ccccc4)nn4ccccc34)cc12`: 52%; `O=C1Nc2ccccc2/C1=C1/Nc2ccccc2/C1=N\OCCC(O)CO` (stereo unspecified): 81%.
For `COc1ccc(C(=O)Nc2sc3c(c2C(N)=O)CCCC3)cc1OC`, the residual activity amounted to 93%.
For `COc1ccc(S(=O)(=O)N(CCO)c2ccccc2CN(C)C/C=C/c2ccc(Cl)cc2)cc1` the value was 86%; for `Nc1ncnc2c1c(-c1ccc(Oc3ccccc3)cc1)cn2C1CCCC1`, 91%; for `Cc1cc2ncc(-c3ccccc3)nc2cc1C`, 92%.
For `Nc1ccc2ncnc(NCCc3ccc(Oc4ccccc4)cc3)c2c1` the value was 94%; for `CCCC(=O)Oc1ccc2[nH]c(C(=O)c3cc4ccccc4[nH]3)cc2c1`, 83%.
Next, `Cc1ccc(NC2=CC(=O)c3sc(C)nc3C2=O)cc1`: 87%.
Regarding `O=C1Nc2cc(Br)ccc2/C1=C1/Nc2ccccc2/C1=N\O`, the residual activity was found to be 80%.
For `O=C1c2ccccc2-[n+]2ccc3c([nH]c4ccccc43)c21` the value was 86%; for `COc1ccc(OC)c2c(=S)c3ccccc3[nH]c12`, 95%; for `O=C1NC(=O)c2c1c1c3ccccc3[nH]c1c1[nH]c3cc(Br)ccc3c21`, 85%.

These data come from ChEMBL document CHEMBL2218924, “A broad activity screen in support of a chemogenomic map for kinase signalling research and drug discovery” (Biochem J, 2013).
